What all share (test): NCI-60 one-dose screen, 48 h (100 = growth as untreated, 0 = no growth, -100 = all killed)
Assay [1] deals with HCT-15 colon. The conditions noted are these: 10 µM.
Assay [2] has as its system HT29 colon. The conditions noted are these: 10 µM.
The test system of assay [3] is SNB-75 CNS. The conditions noted are these: 10 µM.
The test system of assay [4] is SNB-19 CNS. To be noted: 10 µM.
The test system of assay [5] is U251 CNS. To be noted: 10 µM unless noted.
The subject of assay [6] is PC-3 prostate. The conditions noted are these: 10 µM.
Assay [7] deals with LOX IMVI melanoma. The conditions noted are these: 10 µM unless noted.
Assay [8] relates to SK-MEL-28 melanoma. To be noted: 10 µM.
The subject of assay [9] is SK-MEL-2 melanoma. To be noted: 10 µM.
The test system of assay [10] is EKVX NSCLC. To be noted: 10 µM.
Assay [11] deals with UO-31 renal. To be noted: 10 µM.
Assay [12] concerns TK-10 renal. The conditions noted are these: 10 µM.
Assay [13] deals with ACHN renal. The conditions noted are these: 10 µM.
For assay [14], the system named is CAKI-1 renal. To be noted: 10 µM.
Assay [15] relates to A498 renal. To be noted: 10 µM.
Assay [16] deals with CCRF-CEM leukemia. To be noted: 10 µM.
The subject of assay [17] is MOLT-4 leukemia. The conditions noted are these: 10 µM.
The subject of assay [18] is UACC-62 melanoma. To be noted: 10 µM.
Assay [19] relates to SN12C renal. To be noted: 10 µM.

The record followed here is PubChem BioAssay (NCI).

The panel holds about 83,000 compounds, 20% with a hit somewhere; the sample as a whole holds those more often.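 Assay: single dose, 48 h. Readout: percent growth (0 = no net growth; negative = cell death). Active: <10.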 Unmarked numbers belong to inactive results. Calls of active or inactive are those of the source.

For `OC(CN1CCCC2CCCCC21)c1cc2ccccc2c2ccccc12` (centres undefined), the growth in assay [1] was 22.5%; in [2], 1.91% (active); in assay [3], 12.5%; in assay [4], 43.6%; in assay [5] it was 28.2%; in assay [6], 38.5%. The growth in assay [7] was -19.9% (active); in [8], 49.4%; in [9] it was 42.8%; in [10], 42.3%; in assay [11], 35.6%; in [12], 52.6%. For the same molecule, the growth is 29.1% in assay [13]; 41.2% in [14]; 58.8% in assay [15]; 68.2% in assay [16]; -1.89% (active) in [17].

Turning to `Cc1nc(N=C(N)N)nc2ccc3ccccc3c12`, the growth in assay [1] was 71.8%; in assay [2], 1.55% (active); in [3], -10.3% (active); in assay [4] it was -11.5% (active); in [5] it was -17% (active); in assay [6] it was -19.2% (active). The growth in [18] was -20.9% (active); in assay [7], 2.45% (active); in [8], -0.847% (active); in [9] it was -19% (active); in assay [11], 5.39% (active); in assay [12], 3.86% (active). Moreover, the growth was 15.1% in [13]; 75.2% in assay [14]; 32.9% in assay [15]; -25.9% (active) in [16]; -28.2% (active) in assay [17].

Turning to `CCCCCCCCCCCC[N+](C)(C)Cc1ccccc1`, the growth in [1] was 90.8%; in [2] it was 5.91% (active); in assay [3], -12.7% (active); in assay [4], 20.5%; in assay [5], 17.3%; in [6] it was -18.7% (active). Also, the growth in assay [18] was -41.2% (active); in [7] it was 25.9%; in assay [8] it was 17.5%; in [9], -11.9% (active); in assay [19] it was 10.1%; in assay [11], 55.4%. The growth is -1.57% (active) in [12]; 78.7% in [13]; 82.1% in [14]; 79% in assay [15]; -15.9% (active) in assay [16]; -21.9% (active) in [17].

As for `CSC1SCC2C(=O)N(C)C(C(C)C)C(=O)OCC(NC(=O)c3cnc4ccccc4n3)C(=O)NC(C)C(=O)N(C)C1C(=O)N(C)C(C(C)C)C(=O)OCC(NC(=O)c1cnc3ccccc3n1)C(=O)NC(C)C(=O)N2C` (centres undefined), the growth is 4.08% (active) in [1]; 2.66% (active) in [2]; -80.2% (active) in [3]; -13.3% (active) in assay [4]; 5.23% (active) in assay [5]; -12.7% (active) in assay [6]. In addition, the growth in assay [18] is -77% (active); in assay [7] it was 3.98% (active); in assay [8], -13.9% (active); in [9] it was -28.3% (active); in assay [10], -8.18% (active); in assay [11], 13.4%. Besides, the growth in assay [12] was 20.1%; in assay [13] it was 2.44% (active); in assay [14], -13% (active); in assay [15], -76.6% (active); in [16], -25.7% (active); in assay [17] it was -33.8% (active).

Regarding `O=C(O)COc1ccc(OCC(=O)O)cc1`, the growth was 71.7% in assay [1]; 5.13% (active) in assay [2]; -11.9% (active) in assay [3]; 8.27% (active) in [4]; -0.509% (active) in [5]; 31% in assay [6]. The growth was -3.08% (active) in assay [18]; -64.4% (active) in assay [7]; 53.2% in assay [8]; 64.9% in assay [9]; 51.8% in assay [10]; 50.5% in assay [11]. Moreover, the growth in [12] is 20.6%; in [13], 30.1%; in assay [14], 90.7%; in [15], -14.2% (active); in assay [16], 2.46% (active); in assay [17], 9.12% (active).

For the molecule `CCCCCC(C)c1ccc(O)c(C)c1` (centres undefined), the growth in assay [1] is 103%; in assay [2], 103%; in assay [3], 92.1%; in assay [5], 107%; in assay [6], 103%; in [7], 98%. The growth in assay [8] is 111%; in assay [9] it was 104%; in assay [10] it was 108%; in assay [11], 83.5%; in [12], 107%; in assay [13] it was 101%. Also, the results for the growth in assay [14], in assay [15] and in [17] were 103%, 81.9% and 93%, respectively.

Consider `Clc1ccc(/C=C/c2ccccn2)c(Cl)c1`, for which the growth was 68.2% in assay [1]; 83.3% in [2]; 61.2% in assay [3]; 92.7% in assay [4]; 79.1% in assay [5]; 85.9% in [6]. The growth in assay [18] is 80.6%; in [7] it was 91.3%; in assay [8] it was 120%; in assay [9], 107%; in assay [10], 58.9%; in assay [11], 59.6%. In addition, the growth was 98% in assay [12], 104% in assay [13], 72.7% in assay [14] and 79.5% in assay [17].
